Of roughly 7,900 targets only a part is listed; those with a hit were picked by preference. About 0.6% of all pairs of compound and target were hits.
Columns and labels:
Test in all cases: log2 fold change, soluble protein after heating vs DMSO (PISA); higher = thermal stabilisation; K562 cells, 10 uM, 30 min; active = over 0.2 and 3.5 SD of the protein, either way, in both replicates (recomputed)
[1] = compound: COC1=CC=C(C=C1)CN2C=CC3=C2C=C(C=C3)C(=O)NO
Outline: (§1)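 K562 cells at 2×10^6 cells/mL were exposed to 10 μM compound for 30 min, then aliquots were heated for 3 min across 48°C-58°C, pooled, and extracted in PBS containing 0.5% NP-40 at 4°C. The supernatant after 21,000xg for 90 min was taken as soluble protein and measured by TMTpro 16plex LC-MS/MS with channel sums equalised. Thermal stability is reported relative to control samples, with values from duplicates. Fold changes are given on a log2 scale.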

[2] = compound: CON(C)C(=O)N1N=C(c2cc(F)ccc2F)S[C@@]1(CCCN)c1ccccc1 [filanesib]
Outline: as §1

[3] = compound: CO[C@H]1C[C@@H]2CC[C@@H](C)[C@@](O)(O2)C(=O)C(=O)N2CCCC[C@H]2C(=O)O[C@H]([C@H](C)C[C@@H]2CC[C@H](n3cnnn3)[C@H](OC)C2)CC(=O)[C@H](C)/C=C(\C)[C@@H](O)[C@@H](OC)C(=O)[C@H](C)C[C@H](C)/C=C/C=C/C=C/1C [zotarolimus]
Outline: as §1

[4] = compound: COc1cc(C(=O)O)ccc1NC(=O)[C@@H]1N[C@@H](CC(C)(C)C)[C@](C#N)(c2ccc(Cl)cc2F)[C@H]1c1cccc(Cl)c1F [idasanutlin]
Outline: as §1

[5] = compound: COc1cc(Nc2ncc3c(n2)-c2ccc(Cl)cc2C(c2c(F)cccc2OC)=NC3)ccc1C(=O)O [alisertib]
Outline: as §1

[6] = compound: COc1cc2nc(-c3cc(F)ccc3O)nc(N[C@@H]3CNC[C@H]3C(C)(C)O)c2cc1OC
Outline: as §1

[7] = compound: COc1cc2ncnc(Nc3ccc(F)c(Cl)c3)c2cc1OCCCN1CCOCC1 [gefitinib]
Outline: as §1

[8] = compound: COc1cccc2cc(-c3nc([C@H]4CC[C@H](C(=O)O)CC4)n4ncnc(N)c34)[nH]c12
Outline: as §1

[9] = compound: CS(=O)(=O)CCNCc1ccc(-c2ccc3ncnc(Nc4ccc(OCc5cccc(F)c5)c(Cl)c4)c3c2)o1 [lapatinib]
Outline: as §1

[10] = compound: CS(=O)(=O)N1CCN(Cc2cc3nc(-c4cccc5[nH]ncc45)nc(N4CCOCC4)c3s2)CC1 [pictilisib]
Outline: as §1

Measured: log2 fold change

CLPP (UniProt Q16740)
inactive: [1] -0.03 | [2] -0.017 | [3] 0 | [4] -0.038 | [5] -0.091 | [6] 0.011 | [7] 0.01 | [8] 0.021 | [9] -0.034

CMTR1 (UniProt Q8N1G2)
Chain of UniProt Q8N1G2 (Q8N1G2 whole entry, looked up): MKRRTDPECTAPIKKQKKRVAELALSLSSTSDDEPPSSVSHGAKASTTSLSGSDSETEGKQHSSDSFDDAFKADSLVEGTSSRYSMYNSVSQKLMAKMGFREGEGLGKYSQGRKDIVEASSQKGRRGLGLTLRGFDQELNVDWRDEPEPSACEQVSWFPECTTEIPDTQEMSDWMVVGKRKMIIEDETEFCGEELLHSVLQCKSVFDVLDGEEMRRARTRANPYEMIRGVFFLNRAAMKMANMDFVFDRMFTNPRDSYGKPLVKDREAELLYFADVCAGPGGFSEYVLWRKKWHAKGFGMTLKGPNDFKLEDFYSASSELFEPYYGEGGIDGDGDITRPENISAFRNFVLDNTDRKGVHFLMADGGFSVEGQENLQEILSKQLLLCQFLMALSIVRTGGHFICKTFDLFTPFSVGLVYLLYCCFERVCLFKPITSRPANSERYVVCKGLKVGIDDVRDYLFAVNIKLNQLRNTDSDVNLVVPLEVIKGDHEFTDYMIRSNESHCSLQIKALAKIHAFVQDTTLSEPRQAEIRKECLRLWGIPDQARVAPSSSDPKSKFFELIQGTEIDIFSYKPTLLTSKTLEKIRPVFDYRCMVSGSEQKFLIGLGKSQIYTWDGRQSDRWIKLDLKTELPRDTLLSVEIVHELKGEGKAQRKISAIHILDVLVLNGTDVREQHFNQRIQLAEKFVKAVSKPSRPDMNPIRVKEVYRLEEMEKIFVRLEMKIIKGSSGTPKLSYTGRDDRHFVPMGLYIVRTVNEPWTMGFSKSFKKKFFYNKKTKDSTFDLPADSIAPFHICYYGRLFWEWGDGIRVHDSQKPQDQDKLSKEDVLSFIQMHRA
active: [1] -0.337
inactive: [2] 0.001 | [3] -0.013 | [4] -0.052 | [5] -0.026 | [6] 0.065 | [7] 0.025 | [8] 0.017 | [9] -0.012 | [10] 0.009

CLCN3 isoform 2 (UniProt P51790)
inactive: [1] 0.057 | [2] -0.151 | [3] -0.031 | [4] -0.008 | [5] 0.03 | [6] -0.064 | [7] -0.015 | [8] 0.04 | [9] 0.008

CDC42SE1 (UniProt Q9NRR8)
Chain of UniProt Q9NRR8 (Q9NRR8 whole entry, looked up): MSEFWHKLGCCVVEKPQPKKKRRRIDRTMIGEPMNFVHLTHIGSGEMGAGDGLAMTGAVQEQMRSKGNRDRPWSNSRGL
inactive: [1] -0.011 | [2] -0.049 | [3] 0 | [4] -0.093 | [5] 0.003 | [6] 0.036 | [7] -0.025 | [8] -0.168 | [9] -0.088

CNDP2 (UniProt Q96KP4)
inactive: [1] -0.171 | [2] -0.145 | [3] 0.041 | [4] -0.024 | [5] -0.049 | [6] -0.001 | [7] -0.008 | [8] 0.027 | [9] 0.017 | [10] 0.021

CPSF1 (UniProt Q10570)
inactive: [1] -0.042 | [2] 0.164 | [3] 0.095 | [4] 0.053 | [5] -0.08 | [6] 0.02 | [7] -0.079 | [8] 0.01 | [9] 0.029 | [10] -0.058

COMT (UniProt P21964)
Chain of UniProt P21964 (P21964 whole entry, looked up): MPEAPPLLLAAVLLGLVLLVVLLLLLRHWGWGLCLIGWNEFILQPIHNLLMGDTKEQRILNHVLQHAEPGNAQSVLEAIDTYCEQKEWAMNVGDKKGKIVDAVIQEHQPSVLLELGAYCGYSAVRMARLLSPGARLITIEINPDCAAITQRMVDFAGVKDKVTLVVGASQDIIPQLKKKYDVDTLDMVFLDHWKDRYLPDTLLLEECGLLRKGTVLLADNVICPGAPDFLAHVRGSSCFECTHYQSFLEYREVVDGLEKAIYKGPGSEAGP
inactive: [1] -0.097 | [2] -0.054 | [3] 0.034 | [4] -0.093 | [5] 0.009 | [6] 0.15 | [7] 0.043 | [8] 0.004 | [9] -0.042 | [10] 0.136

C22orf39 (UniProt Q6P5X5)
Chain of UniProt Q6P5X5 (Q6P5X5 whole entry, looked up): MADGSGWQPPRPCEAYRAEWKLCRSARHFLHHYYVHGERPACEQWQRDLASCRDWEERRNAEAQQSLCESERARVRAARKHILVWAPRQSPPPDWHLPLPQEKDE
inactive: [1] 0.02 | [2] -0.043 | [3] -0.014 | [4] 0.119 | [5] -0.025 | [6] -0.344 | [7] 0.058 | [8] -0.006 | [9] 0.077

CLTB (UniProt P09497)
active: [1] 0.263
inactive: [2] -0.053 | [3] -0.006 | [4] -0.02 | [5] -0.106 | [6] 0 | [7] 0.017 | [8] 0.028 | [9] -0.014

CLINT1 isoform 3 (UniProt Q14677)
inactive: [1] -0.159 | [2] 0.155 | [3] -0.031 | [4] 0 | [5] -0.105 | [6] 0.074 | [7] 0.148 | [8] -0.041 | [9] 0.014

CDC42BPA isoform 6 (UniProt Q5VT25)
inactive: [1] -0.005 | [2] 0.009 | [3] 0.081 | [4] 0.004 | [5] -0.04 | [7] -0.096 | [8] -0.027 | [9] 0.106 | [10] 0.118
active: [6] -1.1

CLPX (UniProt O76031)
Chain of UniProt O76031 (O76031 whole entry, looked up): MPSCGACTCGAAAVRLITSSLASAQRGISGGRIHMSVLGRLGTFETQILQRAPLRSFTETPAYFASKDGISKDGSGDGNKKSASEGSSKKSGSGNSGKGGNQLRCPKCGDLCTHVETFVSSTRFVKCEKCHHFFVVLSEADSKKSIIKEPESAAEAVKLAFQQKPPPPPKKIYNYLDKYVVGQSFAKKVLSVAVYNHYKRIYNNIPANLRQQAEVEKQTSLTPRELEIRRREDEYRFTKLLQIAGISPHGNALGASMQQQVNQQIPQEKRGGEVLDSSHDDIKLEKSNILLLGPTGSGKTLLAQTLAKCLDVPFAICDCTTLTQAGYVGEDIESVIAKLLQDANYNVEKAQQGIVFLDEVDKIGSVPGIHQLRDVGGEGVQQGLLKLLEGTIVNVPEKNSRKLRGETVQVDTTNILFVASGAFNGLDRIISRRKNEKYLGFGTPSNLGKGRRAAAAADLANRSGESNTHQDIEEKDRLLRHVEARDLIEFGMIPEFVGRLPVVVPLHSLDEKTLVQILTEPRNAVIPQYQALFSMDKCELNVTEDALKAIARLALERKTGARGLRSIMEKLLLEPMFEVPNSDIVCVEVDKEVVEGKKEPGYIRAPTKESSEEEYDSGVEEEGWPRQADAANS
inactive: [1] 0.077 | [2] -0.07 | [3] -0.052 | [4] -0.007 | [5] -0.026 | [6] -0.017 | [7] 0.019 | [8] 0.021 | [9] 0.014

CDC25B isoform 4 (UniProt P30305)
inactive: [1] -0.038 | [2] 0.005 | [3] -0.056 | [4] 0.052 | [5] -0.018 | [6] 0.026 | [7] -0.013 | [8] 0.068 | [9] -0.012 | [10] 0.03

CDK4 (UniProt P11802)
Chain of UniProt P11802 (P11802 whole entry, looked up): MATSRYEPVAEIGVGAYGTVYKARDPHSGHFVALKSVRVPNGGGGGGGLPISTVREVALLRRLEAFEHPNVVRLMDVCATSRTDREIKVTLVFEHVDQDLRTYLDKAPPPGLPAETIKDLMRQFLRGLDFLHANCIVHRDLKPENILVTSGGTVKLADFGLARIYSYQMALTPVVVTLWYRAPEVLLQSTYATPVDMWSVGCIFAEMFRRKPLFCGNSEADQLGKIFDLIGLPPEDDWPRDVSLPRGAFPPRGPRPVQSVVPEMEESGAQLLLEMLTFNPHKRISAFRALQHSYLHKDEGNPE
inactive: [1] -0.111 | [2] 0.09 | [3] -0.071 | [4] 0.061 | [5] 0.062 | [6] -0.049 | [7] 0.017 | [8] -0.057 | [9] -0.031

CHMP4B (UniProt Q9H444)
Chain of UniProt Q9H444 (Q9H444 whole entry, looked up): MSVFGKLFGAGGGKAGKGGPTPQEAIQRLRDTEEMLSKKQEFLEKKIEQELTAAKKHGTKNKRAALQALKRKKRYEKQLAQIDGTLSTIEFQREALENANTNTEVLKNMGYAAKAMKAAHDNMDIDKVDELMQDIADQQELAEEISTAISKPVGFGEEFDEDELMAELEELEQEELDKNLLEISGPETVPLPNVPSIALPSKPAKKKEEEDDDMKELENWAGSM
inactive: [1] -0.101 | [2] -0.106 | [3] -0.015 | [4] 0.034 | [5] -0.036 | [6] 0.044 | [7] -0.005 | [8] 0.08 | [9] -0.09 | [10] -0.094

CDK16 isoform 2 (UniProt Q00536)
inactive: [1] 0.029 | [2] 0.021 | [3] -0.028 | [4] -0.036 | [5] 0.02 | [6] 0.252 | [7] -0.086 | [8] 0.037 | [9] 0.002

CBX1 (UniProt P83916)
inactive: [2] -0.016 | [3] 0.008 | [4] 0.038 | [5] -0.059 | [6] -0.086 | [7] 0.021 | [8] 0.003 | [9] 0.037 | [10] -0.046
active: [1] 0.41

CSTF2 (UniProt P33240)
inactive: [1] -0.052 | [2] 0.005 | [3] -0.009 | [4] 0.013 | [5] -0.016 | [6] -0.005 | [7] -0.07 | [8] 0.023 | [9] 0.021 | [10] 0.069

CDC37L1 (UniProt Q7L3B6)
inactive: [1] -0.027 | [2] 0.047 | [3] -0.057 | [4] -0.031 | [5] -0.009 | [6] -0.106 | [7] 0.029 | [8] -0.037 | [9] 0.034 | [10] -0.051

CCNH (UniProt P51946)
Chain of UniProt P51946 (P51946 whole entry, looked up): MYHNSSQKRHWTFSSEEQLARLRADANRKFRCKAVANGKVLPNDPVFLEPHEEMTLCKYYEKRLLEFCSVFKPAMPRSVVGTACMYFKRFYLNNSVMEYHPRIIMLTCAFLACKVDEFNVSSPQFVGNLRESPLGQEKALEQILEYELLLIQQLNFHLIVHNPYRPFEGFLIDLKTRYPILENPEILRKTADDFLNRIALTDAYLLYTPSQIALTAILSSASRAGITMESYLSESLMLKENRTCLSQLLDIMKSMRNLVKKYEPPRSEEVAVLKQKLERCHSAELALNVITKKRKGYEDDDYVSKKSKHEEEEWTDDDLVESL
inactive: [1] 0.043 | [2] 0.005 | [3] -0.044 | [4] 0.018 | [5] -0.011 | [6] 0.026 | [7] -0.03 | [8] -0.002 | [9] 0.023 | [10] 0.007

CLN5 (UniProt O75503)
inactive: [1] 0.021 | [2] -0.385 | [3] 0.075 | [4] 0.049 | [5] 0.265 | [6] -0.65 | [7] -0.341 | [8] 0.27 | [9] -0.028

CLASP2 isoform 3 (UniProt O75122)
inactive: [1] 0.021 | [2] 0.068 | [3] 0.033 | [4] -0.024 | [5] -0.021 | [6] 0.055 | [7] -0.002 | [8] 0.003 | [9] -0.009

CCAR1 (UniProt Q8IX12)
inactive: [1] 0.018 | [2] -0.105 | [3] 0.011 | [4] -0.041 | [5] -0.056 | [6] -0.02 | [7] 0.027 | [8] 0.014 | [9] 0.003 | [10] -0.072

CLCN3 (UniProt P51790)
inactive: [1] -0.158 | [2] -0.12 | [3] -0.099 | [4] -0.095 | [5] -0.016 | [6] 0.031 | [7] 0.045 | [8] 0.058 | [9] -0.06

CHCHD1 (UniProt Q96BP2)
inactive: [1] 0.037 | [2] -0.017 | [3] -0.001 | [4] 0.082 | [5] -0.077 | [6] -0.198 | [7] -0.042 | [8] 0.161 | [9] -0.055 | [10] -0.193

CLPTM1L (UniProt Q96KA5)
Chain of UniProt Q96KA5 (Q96KA5 whole entry, looked up): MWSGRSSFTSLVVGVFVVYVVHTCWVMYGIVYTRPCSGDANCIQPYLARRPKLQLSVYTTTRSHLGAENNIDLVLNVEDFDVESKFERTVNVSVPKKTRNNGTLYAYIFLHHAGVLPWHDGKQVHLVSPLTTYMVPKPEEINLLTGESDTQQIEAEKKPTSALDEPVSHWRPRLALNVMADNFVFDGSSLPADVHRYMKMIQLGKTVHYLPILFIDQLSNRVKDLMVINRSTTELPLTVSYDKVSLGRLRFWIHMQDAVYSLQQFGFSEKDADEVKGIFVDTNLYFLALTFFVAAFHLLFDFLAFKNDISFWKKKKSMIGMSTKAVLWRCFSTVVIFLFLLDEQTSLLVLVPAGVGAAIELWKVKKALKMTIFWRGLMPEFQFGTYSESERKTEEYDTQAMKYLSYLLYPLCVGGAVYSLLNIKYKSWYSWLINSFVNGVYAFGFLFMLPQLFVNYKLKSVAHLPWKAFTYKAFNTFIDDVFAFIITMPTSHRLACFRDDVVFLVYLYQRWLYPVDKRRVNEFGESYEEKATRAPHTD
inactive: [1] -0.053 | [2] -0.114 | [3] -0.095 | [4] -0.141 | [5] -0.032 | [6] -0.08 | [7] -0.007 | [8] 0.065 | [9] -0.02

CDK11B (UniProt P21127)
inactive: [1] -0.253 | [2] -0.009 | [3] -0.046 | [4] -0.094 | [5] 0.011 | [6] 0.151 | [7] 0.095 | [8] 0.097 | [9] -0.069 | [10] -0.057

CLSPN (UniProt Q9HAW4)
Chain of UniProt Q9HAW4 (Q9HAW4 whole entry, looked up): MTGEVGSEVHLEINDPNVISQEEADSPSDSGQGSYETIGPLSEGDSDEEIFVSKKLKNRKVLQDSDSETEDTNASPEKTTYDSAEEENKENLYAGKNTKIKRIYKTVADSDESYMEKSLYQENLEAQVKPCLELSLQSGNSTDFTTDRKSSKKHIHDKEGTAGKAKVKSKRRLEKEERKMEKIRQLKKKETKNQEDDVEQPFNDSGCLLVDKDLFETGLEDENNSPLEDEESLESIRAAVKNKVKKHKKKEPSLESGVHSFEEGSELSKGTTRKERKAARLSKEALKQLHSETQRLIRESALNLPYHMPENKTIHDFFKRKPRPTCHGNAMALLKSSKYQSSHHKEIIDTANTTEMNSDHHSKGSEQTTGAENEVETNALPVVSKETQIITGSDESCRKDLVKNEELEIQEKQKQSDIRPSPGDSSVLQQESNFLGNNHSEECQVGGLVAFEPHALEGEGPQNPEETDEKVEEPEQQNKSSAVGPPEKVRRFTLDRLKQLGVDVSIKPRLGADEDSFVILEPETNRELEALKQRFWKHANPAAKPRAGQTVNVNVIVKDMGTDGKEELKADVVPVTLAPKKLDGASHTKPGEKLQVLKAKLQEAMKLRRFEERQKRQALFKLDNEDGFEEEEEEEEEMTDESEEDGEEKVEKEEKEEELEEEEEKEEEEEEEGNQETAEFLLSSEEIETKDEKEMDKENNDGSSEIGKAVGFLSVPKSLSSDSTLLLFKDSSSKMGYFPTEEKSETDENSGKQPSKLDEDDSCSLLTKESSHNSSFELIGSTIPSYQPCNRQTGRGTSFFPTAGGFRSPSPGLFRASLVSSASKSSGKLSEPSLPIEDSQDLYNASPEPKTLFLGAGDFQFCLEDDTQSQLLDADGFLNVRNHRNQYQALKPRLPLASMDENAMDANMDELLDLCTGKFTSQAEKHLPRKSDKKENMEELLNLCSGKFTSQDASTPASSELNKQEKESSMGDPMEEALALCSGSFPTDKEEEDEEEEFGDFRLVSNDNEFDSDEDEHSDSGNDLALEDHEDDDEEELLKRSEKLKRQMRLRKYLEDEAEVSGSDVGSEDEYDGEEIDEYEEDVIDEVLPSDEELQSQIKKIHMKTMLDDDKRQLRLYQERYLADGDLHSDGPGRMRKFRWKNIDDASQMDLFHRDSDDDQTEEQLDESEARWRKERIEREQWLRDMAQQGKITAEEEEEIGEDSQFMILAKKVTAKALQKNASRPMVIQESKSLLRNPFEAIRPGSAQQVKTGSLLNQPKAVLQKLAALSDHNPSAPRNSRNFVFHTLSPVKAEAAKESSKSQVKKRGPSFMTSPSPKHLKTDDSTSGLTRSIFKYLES
inactive: [1] -0.076 | [2] 0.053 | [3] -0.034 | [4] 0.107 | [5] 0.004 | [6] -0.111 | [7] -0.019 | [8] -0.018 | [9] 0.053

CLUH (UniProt O75153)
inactive: [1] -0.026 | [2] 0.07 | [3] 0.028 | [4] -0.074 | [5] -0.072 | [6] -0.022 | [7] -0.001 | [8] -0.152 | [9] 0.006

CBX5 (UniProt P45973)
Chain of UniProt P45973 (P45973 whole entry, looked up): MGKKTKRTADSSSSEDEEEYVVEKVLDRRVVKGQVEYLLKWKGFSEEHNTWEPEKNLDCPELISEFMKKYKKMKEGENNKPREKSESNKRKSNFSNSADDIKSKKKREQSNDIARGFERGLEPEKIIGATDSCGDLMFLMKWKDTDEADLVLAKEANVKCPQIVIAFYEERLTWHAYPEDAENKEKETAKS
inactive: [1] 0.119 | [2] -0.046 | [3] 0.029 | [4] -0.014 | [5] -0.062 | [6] 0.003 | [7] 0.024 | [8] 0.022 | [9] 0.019 | [10] 0.106

CIZ1 (UniProt Q9ULV3)
inactive: [1] 0.039 | [2] 0.04 | [3] -0.006 | [4] 0.054 | [5] -0.042 | [6] -0.106 | [7] -0.099 | [8] 0.034 | [9] 0.025 | [10] 0.05

From the supplement of paper PMC10849652
